Results filed as inconclusive are left out. The source made the active and inactive calls. Unless noted, the call rests on the fitted dose curve; in most records, active means well fitted curve in the direction sought with a large enough effect in the repeat runs; inconclusive means weak or mixed curves; inactive means no such curve, though single readings can be large; an effect the other way counts as inactive or inconclusive.
What was measured:
[1] = qHTS assay to identify small molecule antagonists of the estrogen related receptor (ERR) signaling pathway - cell viability counter screen (AID 1224818); further: series mostly up to about 46 µM; on the % scale 0 is the no-effect control and ±100 the full control effect
Procedure, shortened: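 ERR cells, 2,000 per well, compound added after 6 h and incubated 17.5 h at 37 C. Viability read by CellTiter-Fluor fluorescence after a further 30 min at 37 C.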

[2] = qHTS assay to identify small molecule antagonists of the estrogen related receptor (ERR) signaling pathway (AID 1224819;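 further: luminescence from an ERR-driven luciferase reporter measured with One-Glo reagent; series mostly up to about 46 µM; on the % scale 0 is the no-effect control and ±100 the full control effect; nearly all actives have a fitted effect of over 50% in size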)
Procedure, shortened: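 ERR reporter cell line (NTP) plated at 2,000 cells/well, settled 6 h at 37C/5% CO2, then exposed to LOPAC compounds for 18 h at 37C. One-Glo luciferase luminescence read after 30 min at room temperature.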

[3] = qHTS assay to identify small molecule antagonists of the estrogen related receptor signaling pathway with the pleiotropic PPARgamma coactivator (PGC) cell viability counter screen (AID 1224822; further: series mostly up to about 46 µM; on the % scale 0 is the no-effect control and ±100 the full control effect)
Procedure, shortened: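 PGC/ERR cells rested 6 h, then compound-treated 17.5 h at 37 C. CellTiter-Fluor added for 30 min at 37 C, viability measured by fluorescence intensity.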

[4] = qHTS assay to identify small molecule agonists of the estrogen related receptor signaling pathway with the pleiotropic PPARgamma coactivator (PGC) (AID 1224823); further: on the % scale 0 is the no-effect control and ±100 the full control effect
Procedure, shortened: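 Cell-based luciferase assay in the NTP-supplied PGC/ERR line, 2,000 cells/well; 18 h compound exposure at 37 C, luminescence after One-Glo.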

[5] = test system: estrogen-related receptor alpha (ERRalpha) with PGC-1alpha coactivator, human; assay: qHTS assay to identify small molecule antagonists of the estrogen related receptor signaling pathway with the pleiotropic PPARgamma coactivator (PGC) (AID 1224821; calls by dose curve;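 further: series mostly up to about 46 µM; on the % scale 0 is the no-effect control and ±100 the full control effect; lower luminescence signal means antagonism of PGC/ERR signalling; nearly all actives have a fitted effect of over 50% in size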)
Procedure, shortened: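 Quantitative HTS for antagonism: PGC/ERR cells received compounds after 6 h attachment and were incubated 18 h at 37 C, with luminescence (One-Glo) as the endpoint.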

[6] = qHTS assay for small molecule agonists of the p53 signaling pathway (AID 651631; calls by dose curve; further: on the % scale 0 is the no-effect control and ±100 the full control effect; nearly all actives have a fitted effect of over 15% in size)
Procedure, shortened: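 Stably transfected HCT-116 cells (beta-lactamase behind p53 response elements) get compounds after a 5 h settling period; 16 h later at 37 °C, FRET substrate is loaded and fluorescence read after 2 h.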

[7] = qHTS assay for small molecules that induce genotoxicity in human embryonic kidney cells expressing luciferase-tagged ATAD5 (AID 651632); further: on the % scale 0 is the no-effect control and ±100 the full control effect; nearly all actives have a fitted effect of over 15% in size
Procedure, shortened: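 HEK293T cells carrying luciferase-tagged ATAD5 were given compound or DMSO vehicle and incubated 16 hr at 37C, 5% CO2. Luciferase activity was read after 30 min at room temperature with Amplite; a rise signals genotoxic stress.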

[8] = qHTS assay for small molecule agonists of the p53 signaling pathway - cell viability (AID 651633; calls by dose curve;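 further: p53RE-bla HCT reporter cells with a stable beta-lactamase p53 reporter; series mostly up to about 83 µM; on the % scale 0 is the no-effect control and ±100 the full control effect; nearly all actives have a fitted effect of over 30% in size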)
Procedure, shortened: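 p53RE-bla cells were treated with compound for 16 hours at 37 C. Cytotoxicity was then measured as CellTiter-Glo luminescence after 30 min at room temperature.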

[9] = qHTS assay for small molecules that induce genotoxicity in human embryonic kidney cells expressing luciferase-tagged ATAD5 - cell viability (AID 651634; calls by dose curve; further: on the % scale 0 is the no-effect control and ±100 the full control effect; nearly all actives have a fitted effect of over 25% in size)
Procedure, shortened: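 HEK293T cells carrying luciferase-tagged ATAD5, 2,000 cells/well, exposed to compound for 15.5 hr at 37C. Viability read as live-cell protease activity by CellTiter-Fluor fluorescence after 30 min at 37C.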

[10] = qHTS assay for small molecule disruptors of the mitochondrial membrane potential - cell viability (AID 720634; calls by dose curve;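 further: human HepG2 liver cancer cells; series mostly up to about 83 µM; on the % scale 0 is the no-effect control and ±100 the full control effect; nearly all actives have a fitted effect of over 20% in size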)
Procedure, shortened: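 HepG2 cells, 2,000 per well, attached overnight, then treated 1 hr at 37 C, 5% CO2. Viability read as ATP by CellTiter-Glo luminescence after 30 min at room temperature. Read in the same wells as the m-MPI membrane-potential dye assay.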

[11] = qHTS assay to test for compound auto fluorescence at 590 nm (red) in HepG2 cells (AID 720674); further: on the % scale 0 is the no-effect control and ±100 the full control effect
Procedure, shortened: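 HepG2 cells, 2,000 per well in MEM with 10% FBS, attached overnight at 37 C, then got 23 nL compound or DMSO. After 1 hr at 37 C, 5% CO2, red fluorescence was read at 540/590 nm against Rose Bengal sodium as reference.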

[12] = qHTS assay to test for compound auto fluorescence at 460 nm (blue) in HEK293 cells (AID 720678); further: on the % scale 0 is the no-effect control and ±100 the full control effect
Procedure, shortened: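 Measured: blue fluorescence (Ex 405/Em 460 nm) of compound-treated HEK293 cells, incubated overnight at 37C with 5% CO2 and scaled to triamterene equivalents.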

[13] = qHTS assay to test for compound auto fluorescence at 590 nm (red) in HEK293 cells (AID 720679); further: on the % scale 0 is the no-effect control and ±100 the full control effect
Procedure, shortened: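 Using HEK293 cells at 2,000 per well, the screen added 23 nL of each compound after cell attachment and incubated overnight (37C, 5% CO2). The plate reader then captured red-label fluorescence, Ex/Em 540/590nm.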

[14] = qHTS assay to test for compound auto fluorescence at 460 nm (blue) in HEK293 cell free culture (AID 720681); further: on the % scale 0 is the no-effect control and ±100 the full control effect
Procedure, shortened: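 Compounds were added to cell-free DMEM with 10% FBS and fluorescence read directly. The blue channel used 405 nm excitation and 460 nm emission, with triamterene as the reference fluorophore.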

[15] = qHTS assay to test for compound auto fluorescence at 535 nm (green) in HEK293 cell free culture (AID 720682); further: on the % scale 0 is the no-effect control and ±100 the full control effect
Procedure, shortened: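 Using fluorescein as calibrant, autofluorescence was quantified at 485/535 nm in cell-free DMEM containing 10% FBS after pintool addition of compound or vehicle.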

[16] = qHTS assay to test for compound auto fluorescence at 590 nm (red) in HepG2 cell free culture (AID 720684); further: on the % scale 0 is the no-effect control and ±100 the full control effect
Procedure, shortened: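 Compounds are added to culture medium (MEM, 10% FBS) lacking cells, then fluorescence is read at excitation 540 nm, emission 590 nm, with Rose Bengal sodium as the equivalency standard.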

[17] = qHTS assay to test for compound auto fluorescence at 460 nm (blue) in HepG2 cell free culture (AID 720685); further: on the % scale 0 is the no-effect control and ±100 the full control effect
Procedure, shortened: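 Compound (23 nL) or DMSO pinned into cell-free MEM with 10% FBS; blue fluorescence read at 405/460 nm excitation/emission, expressed as auto-fluorescence equivalency to triamterene.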

[18] = qHTS assay to test for compound auto fluorescence at 535 nm (green) in HepG2 cell free culture (AID 720686); further: on the % scale 0 is the no-effect control and ±100 the full control effect
[19] = qHTS assay to test for compound auto fluorescence at 460 nm (blue) in HepG2 cells (AID 720687); further: on the % scale 0 is the no-effect control and ±100 the full control effect
Procedure, shortened: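 HepG2 cells in MEM with 10% FBS, attached overnight at 37 C, were exposed to compound or DMSO for 1 hr at 37 C, 5% CO2. Blue fluorescence was read at 405/460 nm, with triamterene as reference fluorophore.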

[20] = target: Glucocorticoid receptor (Homo sapiens) (UniProt P04150); assay: qHTS assay to identify small molecule agonists of the glucocorticoid receptor (GR) signaling pathway (AID 720691; active means well fitted activation curve with a large enough effect in the signal ratio in the repeat runs, not every such curve was filed as active; the % refers to the signal ratio; further: on the % scale 0 is the no-effect control and ±100 the full control effect)
Procedure, shortened: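 GR-bla HeLa cells carrying a GRE-driven beta-lactamase reporter, exposed to compounds for 18 h at 37 C. Reporter activation read as fluorescence after 2 h with LiveBLAzer B/G FRET substrate at room temperature.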

[21] = target: Glucocorticoid receptor (Homo sapiens) (UniProt P04150); assay: qHTS assay to identify small molecule antagonists of the glucocorticoid receptor (GR) signaling pathway (AID 720692; active means well fitted inhibition curve with a large enough effect in the signal ratio in the repeat runs, not every such curve was filed as active; the % refers to the signal ratio; further: on the % scale 0 is the no-effect control and ±100 the full control effect)
Procedure, shortened: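 GR-bla HeLa cells carrying a GRE-driven beta-lactamase reporter received compound after 4 h plating, then dexamethasone (5 nM final). After 18 h at 37C, the FRET substrate was loaded for 2 h at room temperature and fluorescence read.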

[22] = qHTS assay to identify small molecule antagonists of the glucocorticoid receptor (GR) signaling pathway - cell viability counter screen (AID 720693); further: on the % scale 0 is the no-effect control and ±100 the full control effect; nearly all actives have a fitted effect of over 55% in size
[23] = qHTS assay for identifying genotoxic compounds that show differential cytotoxicity against isogenic chicken DT40 cell lines with known DNA damage response pathways - wild type cell line (AID 743012); further: potency means the concentration at half of the fitted maximal effect; nearly all actives have a fitted effect of over 60% in size
Procedure, shortened: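 Wild-type DT40 cells (300/well) exposed to compounds for 40 hours at 37 C/5% CO2. Viability read by CellTiter-Glo luminescence after 30 min at room temperature.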

[24] = qHTS assay for identifying genotoxic compounds that show differential cytotoxicity against isogenic chicken DT40 cell lines with known DNA damage response pathways - Rev3 mutant cell line (AID 743014); further: potency means the concentration at half of the fitted maximal effect; nearly all actives have a fitted effect of over 55% in size
[25] = qHTS assay for identifying genotoxic compounds that show differential cytotoxicity against isogenic chicken DT40 cell lines with known DNA damage response pathways - Rad54/Ku70 mutant cell line (AID 743015); further: potency means the concentration at half of the fitted maximal effect; nearly all actives have a fitted effect of over 60% in size
[26] = qHTS assay to identify small molecule antagonists of the androgen receptor (AR) signaling pathway - cell viability counter screen (AID 743033; further: on the % scale 0 is the no-effect control and ±100 the full control effect; nearly all actives have a fitted effect of over 45% in size)
[27] = qHTS assay to identify small molecule antagonists of the androgen receptor (AR) signaling pathway using the MDA cell line - cell viability counter screen (AID 743041; further: on the % scale 0 is the no-effect control and ±100 the full control effect; nearly all actives have a fitted effect of over 45% in size)
Procedure, shortened: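 Same-well cytotoxicity was assessed by CellTiter-Fluor in MDA-kb2 AR-luc cells after 16 h of compound treatment under R1881 agonism.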

[28] = test system: thyroid hormone receptor (rat, GH3 cells); assay: qHTS assay to identify small molecule agonists of the thyroid receptor (TR) signaling pathway (AID 743066; calls by dose curve; further: on the % scale 0 is the no-effect control and ±100 the full control effect)
[29] = target: Estrogen receptor (Homo sapiens) (UniProt P03372); assay: qHTS assay to identify small molecule antagonists of the estrogen receptor alpha (ER-alpha) signaling pathway (AID 743069; active means well fitted curve in the direction sought with a large enough effect in the signal ratio in the repeat runs, not every such curve was filed as active; the % refers to the signal ratio; further: on the % scale 0 is the no-effect control and ±100 the full control effect)
Procedure, shortened: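 Reporter cells (ER-alpha-bla, HEK293 background) are conditioned overnight in stripped-serum medium (2% charcoal-stripped FBS). Compound and 17beta-estradiol exposure runs 18 hr at 37C, 5% CO2.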

[30] = qHTS assay to identify small molecule antagonists of the estrogen receptor alpha (ER-alpha) signaling pathway - cell viability counter screen (AID 743074; calls by dose curve;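 further: HEK293 cells carrying ER-alpha-UAS-bla reporter stimulated with 17beta-estradiol; on the % scale 0 is the no-effect control and ±100 the full control effect; nearly all actives have a fitted effect of over 45% in size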)
[31] = target: Estrogen receptor (Homo sapiens) (UniProt P03372); assay: qHTS assay to identify small molecule agonists of the estrogen receptor alpha (ER-alpha) signaling pathway (AID 743075; calls by dose curve)
[32] = target: Estrogen receptor (Homo sapiens) (UniProt P03372); assay: qHTS assay to identify small molecule agonists of the estrogen receptor alpha (ER-alpha) signaling pathway using the BG1 cell line (AID 743079); further: potency means the concentration at half of the fitted maximal effect; nearly all actives have a fitted effect of over 20% in size
[33] = qHTS assay to identify small molecule antagonists of the estrogen receptor alpha (ER-alpha) signaling pathway using the BG1 cell line (AID 743080; calls by dose curve)
Procedure, shortened: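 Quantitative HTS on the Tox21 10K library: BG1 cells with endogenous ER-alpha and ERE-luciferase reporter, 17beta-estradiol stimulation, 21.5 h compound exposure, luminescence endpoint with parallel fluorescence cytotoxicity counter-read.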

[34] = qHTS assay to identify small molecule antagonists of the estrogen receptor alpha (ER-alpha) signaling pathway using the BG1 cell line - cell viability counter screen (AID 743081)
Aromatase (Homo sapiens) = Aromatase (Homo sapiens) (UniProt P11511); assay: qHTS assay to identify aromatase inhibitors (AID 743083)
[35] = qHTS assay to identify aromatase inhibitors - cell viability counter screen (AID 743084)
[36] = target: Aryl hydrocarbon receptor (Homo sapiens) (UniProt P35869); assay: qHTS assay to identify small molecule that activate the aryl hydrocarbon receptor (AhR) signaling pathway (AID 743085)
Procedure, shortened: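 Measured in HG2L7.5c1 cells: CellTiter-Fluor signal (30 min incubation, 37C) for viability, then luciferase luminescence (30 min, room temperature). Compound contact time was 24 h at 37C, following a 5 h pre-incubation.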

[37] = qHTS assay to identify small molecule that activate the aryl hydrocarbon receptor (AhR) signaling pathway - cell viability counter screen (AID 743086)
Procedure, shortened: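 HepG2-AhR-luc (HG2L7.5c1) cells, 4000/well, treated 24 h at 37 C with compound; viability measured as CellTiter-Fluor fluorescence after 30 min in the same wells as the luciferase read.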

[38] = qHTS assay to identify small molecule phospholipidosis (PLD) inducers (AID 1259344; active means well fitted curve in the direction sought with a large enough effect; an effect the other way counts as inactive or inconclusive)
Procedure, shortened: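 Quantitative HTS in HepG2: compound plus LipidTOX Red dye for 24 h, paraformaldehyde fixation with Hoechst 33342, widefield high-content imaging; amiodarone as positive and DMSO as negative control.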

[39] = target: Nuclear receptor subfamily 1 group I member 2 (Rattus norvegicus) (UniProt Q9R1A7); assay: Rat pregnane X receptor (rPXR) activation by small molecules, qHTS assay (AID 1346983); conditions: rPXR luciferase reporter cells, One-Glo luminescence, 24 h; max activation: active compounds read high
Procedure, shortened: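 Cell-based rPXR activation assay: rPXR cells, 2,000 per well, rested 5hr at 37 C, then exposed to compounds in DMSO for 24 hr at 37 C. Luciferase activity read by One-Glo luminescence after 30 min at room temperature.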

[40] = target: Nuclear receptor subfamily 1 group I member 2 (Homo sapiens) (UniProt O75469); assay: CYP3A4 induction through human pregnane X receptor (PXR) by small molecules, qHTS assay (AID 1346984)
Procedure, shortened: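 DPX-2 HepG2 cells carrying a PXR response element and CYP3A4-promoter luciferase construct, treated with compounds 24 hr at 37C. Then P450-Glo CYP3A4 Luciferin-IPA substrate (3uM final) for 3 hr at 37C, One-Glo added, luminescence read.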

Estrogen receptor (Homo sapiens), sequence (P03372 whole entry, looked up): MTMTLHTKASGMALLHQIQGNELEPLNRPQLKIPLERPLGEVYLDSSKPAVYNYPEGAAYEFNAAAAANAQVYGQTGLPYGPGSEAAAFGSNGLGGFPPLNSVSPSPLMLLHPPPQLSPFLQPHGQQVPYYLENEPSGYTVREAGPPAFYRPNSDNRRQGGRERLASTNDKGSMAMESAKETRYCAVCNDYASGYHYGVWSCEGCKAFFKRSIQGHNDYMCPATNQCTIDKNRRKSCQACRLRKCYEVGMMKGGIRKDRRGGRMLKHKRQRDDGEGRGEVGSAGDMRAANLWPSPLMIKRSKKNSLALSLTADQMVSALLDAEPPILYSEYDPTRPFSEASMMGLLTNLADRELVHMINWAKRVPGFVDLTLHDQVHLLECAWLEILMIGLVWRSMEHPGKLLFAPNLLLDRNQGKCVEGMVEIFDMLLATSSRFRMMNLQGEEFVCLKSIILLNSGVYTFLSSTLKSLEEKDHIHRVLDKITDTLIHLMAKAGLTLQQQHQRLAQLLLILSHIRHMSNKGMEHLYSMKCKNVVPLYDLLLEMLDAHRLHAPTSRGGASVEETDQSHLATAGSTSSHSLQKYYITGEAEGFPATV
Glucocorticoid receptor (Homo sapiens), sequence (P04150 whole entry, looked up): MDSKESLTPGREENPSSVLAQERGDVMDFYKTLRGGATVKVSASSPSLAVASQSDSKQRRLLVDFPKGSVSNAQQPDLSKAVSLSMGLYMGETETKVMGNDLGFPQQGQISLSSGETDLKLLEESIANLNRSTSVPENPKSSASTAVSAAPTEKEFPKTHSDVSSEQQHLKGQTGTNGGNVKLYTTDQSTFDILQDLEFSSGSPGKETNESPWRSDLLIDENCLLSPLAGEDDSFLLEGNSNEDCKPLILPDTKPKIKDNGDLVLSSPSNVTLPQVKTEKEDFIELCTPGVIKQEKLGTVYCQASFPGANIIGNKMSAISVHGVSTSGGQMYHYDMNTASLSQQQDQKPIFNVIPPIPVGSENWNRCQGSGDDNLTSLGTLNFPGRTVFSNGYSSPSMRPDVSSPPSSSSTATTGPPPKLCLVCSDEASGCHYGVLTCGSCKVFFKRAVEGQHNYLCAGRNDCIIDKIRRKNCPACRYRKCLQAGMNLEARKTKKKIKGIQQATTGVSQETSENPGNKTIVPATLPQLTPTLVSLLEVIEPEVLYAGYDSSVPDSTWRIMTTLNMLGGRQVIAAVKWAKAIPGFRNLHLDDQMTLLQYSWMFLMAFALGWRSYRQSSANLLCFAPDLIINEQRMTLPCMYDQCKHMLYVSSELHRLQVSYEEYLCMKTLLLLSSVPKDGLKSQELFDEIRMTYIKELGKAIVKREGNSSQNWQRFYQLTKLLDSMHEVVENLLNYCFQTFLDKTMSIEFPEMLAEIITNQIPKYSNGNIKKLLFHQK
Nuclear receptor subfamily 1 group I member 2 (Rattus norvegicus), sequence (Q9R1A7 whole entry, looked up): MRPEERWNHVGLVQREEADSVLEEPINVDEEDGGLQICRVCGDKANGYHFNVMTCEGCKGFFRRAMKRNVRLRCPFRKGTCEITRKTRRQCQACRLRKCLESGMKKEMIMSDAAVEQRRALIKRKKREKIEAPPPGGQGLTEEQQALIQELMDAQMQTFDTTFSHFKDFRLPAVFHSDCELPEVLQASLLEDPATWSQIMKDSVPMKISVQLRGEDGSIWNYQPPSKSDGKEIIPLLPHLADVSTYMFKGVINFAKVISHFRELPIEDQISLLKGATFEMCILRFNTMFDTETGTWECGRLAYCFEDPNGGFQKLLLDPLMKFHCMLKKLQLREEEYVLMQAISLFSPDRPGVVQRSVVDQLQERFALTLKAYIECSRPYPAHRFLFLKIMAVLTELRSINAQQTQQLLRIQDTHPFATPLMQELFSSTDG
Aromatase (Homo sapiens), sequence (P11511 whole entry, looked up): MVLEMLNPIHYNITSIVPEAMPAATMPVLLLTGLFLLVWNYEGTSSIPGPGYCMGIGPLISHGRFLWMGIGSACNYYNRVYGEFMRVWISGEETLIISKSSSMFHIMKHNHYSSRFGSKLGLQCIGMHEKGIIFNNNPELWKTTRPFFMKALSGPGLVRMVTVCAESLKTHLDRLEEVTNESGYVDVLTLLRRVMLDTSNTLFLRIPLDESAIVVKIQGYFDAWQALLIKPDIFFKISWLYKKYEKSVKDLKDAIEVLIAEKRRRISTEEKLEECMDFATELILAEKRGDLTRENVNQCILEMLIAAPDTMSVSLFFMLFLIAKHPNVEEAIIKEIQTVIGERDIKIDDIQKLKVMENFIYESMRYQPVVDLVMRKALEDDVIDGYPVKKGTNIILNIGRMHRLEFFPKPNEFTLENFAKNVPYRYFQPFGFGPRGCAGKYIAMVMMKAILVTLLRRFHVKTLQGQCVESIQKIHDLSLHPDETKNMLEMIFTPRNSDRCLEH
Aryl hydrocarbon receptor (Homo sapiens), sequence (P35869 whole entry, looked up): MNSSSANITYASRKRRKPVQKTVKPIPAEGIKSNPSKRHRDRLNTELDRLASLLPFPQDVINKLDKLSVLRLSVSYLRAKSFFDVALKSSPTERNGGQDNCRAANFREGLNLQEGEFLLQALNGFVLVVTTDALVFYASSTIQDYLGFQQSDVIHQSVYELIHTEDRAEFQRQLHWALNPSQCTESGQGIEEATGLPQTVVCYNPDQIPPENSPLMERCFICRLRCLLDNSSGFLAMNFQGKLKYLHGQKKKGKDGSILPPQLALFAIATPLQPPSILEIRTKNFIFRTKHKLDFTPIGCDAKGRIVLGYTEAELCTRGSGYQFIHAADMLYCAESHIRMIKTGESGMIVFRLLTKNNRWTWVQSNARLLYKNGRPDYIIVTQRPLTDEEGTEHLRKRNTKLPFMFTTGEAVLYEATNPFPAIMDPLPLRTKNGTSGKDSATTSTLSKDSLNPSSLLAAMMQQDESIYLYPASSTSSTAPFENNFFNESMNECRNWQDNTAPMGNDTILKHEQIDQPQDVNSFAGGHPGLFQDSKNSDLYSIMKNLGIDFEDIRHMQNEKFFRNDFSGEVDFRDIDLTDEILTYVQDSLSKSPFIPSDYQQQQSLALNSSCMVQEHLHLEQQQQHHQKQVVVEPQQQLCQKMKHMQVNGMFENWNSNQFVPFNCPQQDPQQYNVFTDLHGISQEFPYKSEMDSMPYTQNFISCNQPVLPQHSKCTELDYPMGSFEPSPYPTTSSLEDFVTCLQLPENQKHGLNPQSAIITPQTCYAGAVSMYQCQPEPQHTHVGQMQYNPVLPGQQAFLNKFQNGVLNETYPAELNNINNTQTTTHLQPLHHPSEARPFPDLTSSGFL

CN(N=O)c1cc(O)ccc1O
inactive: Potency [1] | Potency [2] | Potency [3] | Potency [4]

CCCC[N+]1(C)C2CC(OC(=O)[C@H](CO)c3ccccc3)CC1C1OC12 (stereo not given in full)
inactive: Potency [1] | Potency [3]

COC(=O)[C@@H](N)CCCN=C(N)N[N+](=O)[O-]
inactive: Potency [1] | Potency [3]

O=C(NC1CN2CCC1CC2)c1cc2ccoc2cn1 (stereo not given)
inactive: Potency [1] | Potency [3]

Cc1cc([C@@H]2CCCN2C)on1
inactive: Potency [1] | Potency [2] | Potency [5] | Potency [3] | Potency [4]

CC(C)NC(C)Cc1ccc(I)cc1 (stereo not given)
active: Potency [23] 26.6 µM | Potency [24] 1.68 µM | Potency [25] 13.3 µM | Potency [32] 21.1 µM
inactive: Potency [6] | Potency [7] | Potency [8] | Potency [9] | Potency [10] | outcome [11] | Potency [12] | outcome [13] | Potency [14] | Potency [15] | outcome [16] | Potency [17] | Potency [18] | Potency [19] | Potency [20] | Potency [21] | Potency [22] | Potency [26] | Potency [27] | Potency [28] | Potency [29] | Potency [30] | Potency [31] | Potency [33] | Potency [34] | Potency (Aromatase (Homo sapiens)) | Potency [35] | Potency [36] | Potency [37] | Potency [1] | Potency [2] | Potency [3] | Potency [4] | Potency [38] | max activation [39] -3.06% | Potency [40]

Source: PubChem BioAssay (Tox21)
